Data taken from PubChem BioAssay AID602393 (Broad Institute, 2012).
The campaign covered roughly 350,000 compounds. About 7,000 (2%) were called active. This excerpt belongs to a sample that is enriched for actives. A number with no mark means an inactive call. Rule as the data show it: active = activation above about 40%; inconclusive = no clear call, values can overlap the other calls; inactive = below that.

Assay: Bmi1 luciferase reporter increase in mESCs, primary screen, esBAF inhibitor project, mouse ES cells, Bmi1 luciferase knock-in, single point (AID 602393);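 also: 0% = median of the plate's neutral control wells and 100% = double that signal; a rise in the Bmi1 reporter signal indicates esBAF inhibition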
Settings: 24 h, at 12.5 µM, active compounds read high, 100% = twice the neutral-well signal

SMILES	reporter increase
Cc1ccc(C(=O)N2CCCc3ccccc32)c(Cl)c1	-0.356%
CCCN(C)C[C@@H]1Oc2cc(-c3ccc(C)cc3)ccc2S(=O)(=O)N([C@@H](C)CO)C[C@H]1C	-1.82%
Cn1c(=O)n(C)c2cc(C(=O)Nc3ccc(Br)cc3)ccc21	6.69%
O=C(Nc1ncccc1O)c1ccc(C(=O)c2ccccc2)cc1	21.1%
COCCNC(=O)C[C@H]1CC[C@H](NS(=O)(=O)c2ccc(C)cc2)[C@@H](CO)O1	-2.1%
CC(=O)c1ccc(Nc2nc(C(N)c3ccccc3)cs2)cc1 (stereo unspecified)	20.6%
CC(C)NC(=O)N(C)C[C@H]1OCCCC[C@@H](C)Oc2ccc(NS(C)(=O)=O)cc2C(=O)N([C@H](C)CO)C[C@H]1C	-1.04%
COc1ccc(CNC(=O)c2cc(=O)c3c(C)cc(C)cc3o2)cc1	1.4%
CCCNC(=O)[C@@H]1[C@@H](CO)[C@@H]2Cn3c(cccc3=O)[C@H]1N2C(=O)C1CCC1	3.3%
Cc1ccn(CCC(=O)N2c3ccccc3CC2C)n1 (stereo unspecified)	0.95%
CC(=O)c1ccc2c(ccc3ccccc32)c1	43.2% (active)
CC(C)Cc1ccc(-c2cc3nc(NCc4cccc(Cl)c4)ccn3n2)cc1	79.4% (active)
CC(C)c1c(C(=O)N/N=C/c2ccc(-c3ccccc3)cc2)nnn1-c1nonc1N	-2.09%
Cc1ccc(NC(=O)COc2ccc(/C=N\NC(=O)c3cccnc3)cc2)cc1C	1.32%
COc1ccc(C(=O)Nc2ccc3c(c2)OC[C@H](C)N(C(C)=O)C[C@@H](C)[C@H](OC)CN(C)C3=O)cc1	-0.383%
CC(=O)Nc1cccc(NC(=O)c2ccc3c(c2)CCN3S(C)(=O)=O)c1	2.43%
